17 compounds from the supplement of paper PMC9135407 can be followed below.

Values joined by “and” are separate entries in the source; they are usually repeats but may differ in a detail not shown here. Equal entries are not always repeated. The whole screen tested about 5,800 compounds, of which about 620 (11%) showed activity.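 The calls were made as follows: active = score above a cut-off or among the top three wells of a plate; in these data no inactive exceeds 0.85.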 For the sample, actives were picked, then their nearest neighbours and some compounds at random.

This experiment deals with primary human hepatic stellate cells (donor 1). Description: scaled lipid accumulation score (0 = DMSO-like, 1 = nortriptyline-like); higher = stronger HSC inactivation (lipid re-accumulation), active = hit call of the paper. The following applies: 48 h.
Setting [1] is: library stock concentration: 3.33 mM.
Setting [2] is: library stock concentration: 10 mM.
The mark [3] stands for this setting: library stock concentration: 1 mM.

For the compound `CC(NC(=O)c1ccccc1/N=C/c1c(O)ccc2ccccc12)c1ccccc1` (stereo not drawn) [Sirtinol], the “scaled lipid accumulation score” value was 0.008 (inactive) under setting [1]; 0.024 (inactive) and ≤ -0.001 (inactive) under setting [2].
Consider `CCCCCCCCCCCCCCCCOC[C@H](COP(=O)([O-])OCC[N+](C)(C)C)OC` [2-O-methyl PAF C-16], for which the “scaled lipid accumulation score” value under setting [3] was ≤ 0 (inactive).
Turning to `CCCCC[C@H](O)/C=C/[C@H]1CC[C@H](O)[C@@H]1C/C=C\CCCC(=O)O` [11-deoxy Prostaglandin F2.alpha.], the “scaled lipid accumulation score” value under setting [3] is ≤ 0 (inactive).
Still for that read-out and setting: the value for `CCCCCCC(=O)SC[C@H](COP(=O)([O-])OCC[N+](C)(C)C)SC(=O)CCCCCC` [1,2-bis(heptanoylthio) Glycerophosphocholine] was ≤ 0 (inactive).
Consider `CNC(=O)[C@H](Cc1c[nH]c2ccccc12)NC(=O)[C@@H](CC(=O)NO)CC(C)C` [Ilomastat (GM6001, Galardin)], for which the “scaled lipid accumulation score” value by setting is: under setting [1], ≤ -0.009 (inactive); under setting [2], ≤ 0 (inactive).
With `CNC(=O)[C@H](Cc1c[nH]c2ccccc12)NC(=O)[C@@H](CC(=O)NO)CC(C)C`, for the setting “library stock concentration: 12.9 mM”, the “scaled lipid accumulation score” value was ≤ -0.009 (inactive).
For `NC(=O)N1c2ccccc2CC(O)c2ccccc21` (stereo not drawn) [Licarbazepine], under setting [2], the “scaled lipid accumulation score” value was 0.008 (inactive).
Consider `O=c1c(O)c(-c2ccc(O)c(O)c2)oc2cc(O)c(O)c(O)c12` [Quercetagetin], for which, under setting [1], the “scaled lipid accumulation score” value is ≤ 0 (inactive).
Take `O=C(O)C(Cc1c[nH]c2ccccc12)N1C(=O)c2ccccc2C1=O` (stereo not drawn): the “scaled lipid accumulation score” value is, setting by setting: (library stock concentration: 80 uM) ≤ 0 (inactive); (library stock concentration: 400 uM) ≤ 0 (inactive); (library stock concentration: 2 mM) ≤ 0 (inactive); under setting [1], ≤ 0 (inactive); under setting [2], 0.017 (inactive) and ≤ 0 (inactive).
In the case of `C#CCOc1ccccc1CCCCCC(=O)NS(C)(=O)=O`, the “scaled lipid accumulation score” value under setting [3] was 0.013 (inactive).
On to `O=C1CCc2cc(OCCCCc3nnnn3C3CCCCC3)ccc2N1` [Cilostazol], for which the “scaled lipid accumulation score” value is ≤ 0 (inactive). Further, the “scaled lipid accumulation score” value under setting [1] was ≤ 0 (inactive). Also, the “scaled lipid accumulation score” value (library stock concentration: 5.4 mM) is ≤ 0 (inactive).
For the compound `O=C1CCc2ccc(OCCCCN3CCN(c4cccc(Cl)c4Cl)CC3)cc2N1` [Aripiprazole], the “scaled lipid accumulation score” value was ≤ 0 (inactive) under setting [1]; 0.238 (inactive) and 0.464 (inactive) (library stock concentration: 4.5 mM); 0.827 (inactive) under setting [2].
`O=C1CCc2ccc(OCCCCN3CCN(c4cccc(Cl)c4Cl)CC3)cc2N1`: under setting [2], the “scaled lipid accumulation score” value is 0.964 (active).
With `Cn1sc(=O)n(Cc2ccccc2)c1=O` [GSK-3b Inhibitor I], the “scaled lipid accumulation score” value under setting [1] is ≤ 0 (inactive).
On to `Cc1ccc(NC2=CC(=O)c3sc(C)nc3C2=O)cc1` [Cdk4 Inhibitor III], for which the “scaled lipid accumulation score” value under setting [1] was 0.942 (active).
As to `Cc1ccc(NC2=CC(=O)c3sc(C)nc3C2=O)cc1` [Ryuvidine], the “scaled lipid accumulation score” value under setting [2] is 0.904 (active).
Take `O=C(O)[C@]1(Cc2cccc(Nc3nccs3)n2)CC[C@@H](Oc2cccc(Cl)c2F)CC1`: the “scaled lipid accumulation score” value runs as follows: under setting [1], ≤ 0 (inactive); under setting [2], 0.039 (inactive).
